Here are results for eight molecules from PubChem BioAssay (Tox21).

A short description of assay [1]: qHTS assay to identify small molecule agonists of the androgen receptor (AR) signaling pathway in the presence of an antagonist - cell viability counter screen (AID 1259379).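 Further: MDA-kb2 human breast cancer cells carrying an MMTV luciferase reporter; series mostly up to about 92 µM; nearly all actives have a fitted effect of over 25% in size.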 In short, it runs like this: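 Cytotoxicity is assessed by CellTiter-Fluor in MDA-kb2 cells carrying an MMTV-driven luciferase reporter. Cells receive 3.0uM nilutamide plus compounds at 15 concentrations and incubate 16 hr at 37C without CO2 before fluorescence reading.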
A general note: In qHTS, concentration-response curves come from the screen itself.

Assay [2] can be described thus: qHTS assay to identify small molecule agonists of the estrogen receptor beta (ER-beta) signaling pathway - cell viability counter screen (AID 1259380). Further: nearly all actives have a fitted effect of over 30% in size. In short, it runs like this: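 Cytotoxicity is measured in parallel with the reporter screen: after 16 hr compound exposure at 37C and a 2 hr LiveBLAzer step, CellTiter-Glo is added to the same ER-beta-UAS-bla HEK293T wells and luminescence read after 30 min.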

In assay [3] the target is Androgen receptor (Homo sapiens) (UniProt P10275). In words: qHTS assay to identify small molecule agonists of the androgen receptor (AR) signaling pathway in the presence of an antagonist (AID 1259381; calls by dose curve; further: nearly all actives have a fitted effect of over 15% in size). The procedure, abridged:
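Agonist-mode confirmation screen: human MDA-kb2 cells stably expressing luciferase under an MMTV promoter bearing AR and GR response elements, co-treated with 3.0uM nilutamide (final). Luminescence measured after 16hr compound incubation.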

A short description of assay [4]: qHTS assay to identify small molecule antagonists of the estrogen receptor beta (ER-beta) signaling pathway - cell viability counter screen (AID 1259382).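 Further: HEK293T cells carrying ER-beta-UAS-bla reporter stimulated with estradiol; series mostly up to about 92 µM; nearly all actives have a fitted effect of over 55% in size.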 In short, it runs like this:
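Cytotoxicity counter screen multiplexed with the beta-lactamase antagonist assay: GripTite HEK293T ER-beta-bla cells were treated 16 hr with test chemicals in the presence of 1nM 17-beta-estradiol, and viability was measured by CellTiter-Glo.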

The nature of assay [5]: qHTS assay to identify small molecule agonists or antagonists of the thyroid stimulating hormone receptor (TSHR) signaling pathway - wild type cell line counter screen (AID 1259384; calls by dose curve). The procedure, abridged:
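Counter screen in untransfected Hek293: compounds (15-point titration, triplicate) plus phosphodiesterase inhibitor Ro20-1724 added after 18 h plating; 30 min RT. Intracellular cAMP via competitive d2/cryptate immunoassay, 1 h incubation.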

In assay [6] the target is Thyrotropin receptor (Homo sapiens) (UniProt P16473). The assay can be described thus: qHTS assay to identify small molecule antagonists of the thyroid stimulating hormone receptor (TSHR) signaling pathway (AID 1259385; calls by dose curve; further: nearly all actives have a fitted effect of over 20% in size). In short, it runs like this: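 Antagonist mode: compound-treated TSHR-expressing HEK293 cells were stimulated with 1.5 ng/mL TSH (final) in presence of Ro20-1724 for 30 min at RT. HTRF cAMP detection after 1 h; each compound tested at 15 concentrations, triplicate.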
Thyrotropin receptor (Homo sapiens), sequence (P16473 whole entry, looked up): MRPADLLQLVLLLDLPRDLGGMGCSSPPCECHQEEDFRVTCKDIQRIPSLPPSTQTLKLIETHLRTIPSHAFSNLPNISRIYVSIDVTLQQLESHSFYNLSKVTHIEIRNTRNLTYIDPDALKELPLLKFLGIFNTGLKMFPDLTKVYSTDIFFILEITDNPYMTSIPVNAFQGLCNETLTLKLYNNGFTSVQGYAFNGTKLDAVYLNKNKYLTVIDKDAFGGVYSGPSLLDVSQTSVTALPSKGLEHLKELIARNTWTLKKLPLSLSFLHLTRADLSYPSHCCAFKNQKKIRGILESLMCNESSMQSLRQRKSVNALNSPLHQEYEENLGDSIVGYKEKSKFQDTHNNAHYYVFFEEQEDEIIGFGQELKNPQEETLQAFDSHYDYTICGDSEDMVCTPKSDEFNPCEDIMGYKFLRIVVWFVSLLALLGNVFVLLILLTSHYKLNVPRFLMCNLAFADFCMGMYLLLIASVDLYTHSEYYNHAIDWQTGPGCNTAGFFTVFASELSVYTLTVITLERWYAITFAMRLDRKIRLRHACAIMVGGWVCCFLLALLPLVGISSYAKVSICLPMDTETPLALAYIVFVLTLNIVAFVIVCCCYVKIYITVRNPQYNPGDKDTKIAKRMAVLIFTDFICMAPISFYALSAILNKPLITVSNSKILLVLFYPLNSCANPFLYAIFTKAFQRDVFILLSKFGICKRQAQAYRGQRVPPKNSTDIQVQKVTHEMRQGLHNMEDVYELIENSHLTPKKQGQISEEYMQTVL

Assay [7] is described as follows: qHTS assay to identify small molecule agonists of the estrogen receptor alpha (ER-alpha) signaling pathway in the presence of an antagonist - cell viability counter screen (AID 1259386).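 Further: series mostly up to about 92 µM; cells exposed to compounds for 22 h at 37 °C before the viability read; nearly all actives have a fitted effect of over 30% in size.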 In short, it runs like this: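 Cytotoxicity was measured in parallel with the ERE-luciferase agonist screen, in the same wells. The cells were VM7Luc4E2, which endogenously express ER-alpha, and treatment was with compounds plus 10.0nM ICI-182,780 for 22hr.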

Assay [8] has as its target Progesterone receptor (Homo sapiens) (UniProt P06401). The assay can be described thus: qHTS assay to identify small molecule agonists of the progesterone receptor (PR) signaling pathway (AID 1346784; calls by dose curve; further: nearly all actives have a fitted effect of over 30% in size). The procedure, abridged:
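Reporter assay, GripTite PR-UAS-bla HEK 293T cells: 16 hr exposure to DMSO-dissolved compounds at 37C, 5% CO2, in steroid-depleted (2% charcoal-stripped FBS) medium; beta-lactamase measured by FRET fluorescence.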

For assay [9] the target is unchanged. The assay can be described thus: qHTS assay to identify small molecule antagonists of the progesterone receptor (PR) signaling pathway (AID 1346795; active means well fitted inhibition curve with a large enough effect in the signal ratio in the repeat runs, not every such curve was filed as active; the % refers to the signal ratio). The procedure, abridged:
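Stimulus R5020 at 1 nM final; cells HEK293T PR-UAS-bla; medium with 2% charcoal-stripped FBS; compound exposure 16 hr at 37C, 5% CO2; detection by FRET beta-lactamase substrate, 2 hr, room temperature.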

Assay [10] is described as follows: qHTS assay to identify small molecule antagonists of the progesterone receptor (PR) signaling pathway - cell viability counter screen (AID 1346798). Further: series mostly up to about 92 µM; nearly all actives have a fitted effect of over 50% in size. The procedure, abridged: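 In the same plates used for the beta-lactamase readout, cell viability of compound- and R5020-treated PR-UAS-bla HEK293T cells (16 hr, 37C) was assessed by CellTiter-Glo luminescence.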
The nature of assay [11]: qHTS assay to identify small molecule agonists of the progesterone receptor (PR) signaling pathway - cell viability counter screen (AID 1346799; calls by dose curve; further: nearly all actives have a fitted effect of over 45% in size). The procedure, abridged: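 Multiplexed viability read: CellTiter-Glo luminescence, 30 min RT, following LiveBLAzer FRET measurement on PR-UAS-bla HEK293T cells exposed to compounds 16 hr.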
The nature of assay [12]: qHTS assay to identify small molecule antagonists of the TGF-beta/Smad signaling pathway - cell viability counter screen (AID 1346824). Further: nearly all actives have a fitted effect of over 50% in size. In short, it runs like this:
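Cytotoxicity counter-screen run in the same wells as the beta-lactamase Smad reporter read: CellTiter-Glo luminescence after 30 min at room temperature. HEK 293T SBE-bla cells had 5 hr compound exposure at 37 C with TGF-beta1 (0.25 ng/mL stock).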

The nature of assay [13]: qHTS assay to identify small molecule agonists of the TGF-beta/Smad signaling pathway - cell viability counter screen (AID 1346829). Further: top concentration of the series differs between compounds; nearly all actives have a fitted effect of over 45% in size. In short, it runs like this: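 In parallel with the Smad reporter read, viability of HEK 293T cells stably carrying SBE-bla is quantified by ATP luminescence following 5 hr compound treatment.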
Assay [14] can be described thus: qHTS assay to identify small molecule agonists of the TGF-beta/Smad signaling pathway (AID 1346859; active means well fitted activation curve with a large enough effect in the signal ratio in the repeat runs, not every such curve was filed as active; the % refers to the signal ratio; further: series mostly up to about 77 µM). The procedure, abridged: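 Screening used HEK 293T SBE-bla cells at 4,000/well. Test agents: 5 hr, 37 C. Detection: FRET substrate, 2 hr RT, then excitation 405 nm with emissions at 460 and 530 nm.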
Assay [15] concerns the target Thyrotropin-releasing hormone receptor (Homo sapiens) (UniProt P34981). The assay can be described thus: qHTS assay to identify small molecule agonists of the thyrotropin-releasing hormone receptor (TRHR) signaling pathway (AID 1346891; calls by dose curve; further: potency means the concentration at half of the fitted maximal effect; on activation: series mostly up to about 58 µM). In short, it runs like this:
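Readout was intracellular calcium fluorescence in TRHR-Hek293 cells. Cells were incubated 18 h, dye-loaded 2 h at 37 °C, and treated with compound in agonist mode.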

A short description of assay [16]: Human pregnane X receptor (PXR) small molecule agonists, qHTS cell viability counter screen (AID 1346977). Further: nearly all actives have a fitted effect of over 50% in size. Further: potency means the concentration at half of the fitted maximal effect. In short, it runs like this: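 In each well, the PXR reporter HepG2 line was checked for viability: CellTiter-Fluor reagent added 23hr post-dosing, fluorescence read after 1hr incubation at 37C.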
Assay [17] in a line: Caspase-3/7 induction in HepG2 cells by small molecules, qHTS assay (AID 1346978). Further: nearly all actives have a fitted effect of over 15% in size. The procedure, abridged: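 Caspase-3/7 induction was measured by Caspase-Glo 3/7 luminescence (30 min, room temperature) after a 17 hr compound exposure of wild-type HepG2 cells seeded at 2,000 per well and pre-incubated 5 hr.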
The nature of assay [18]: Caspase-3/7 induction in CHO-K1 cells by small molecules, qHTS cell viability counter screen (AID 1346979). Further: nearly all actives have a fitted effect of over 35% in size. Further: potency means the concentration at half of the fitted maximal effect. In short, it runs like this: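 Following a 5hr settling period, CHO-K1 cells at 1,500 per well received DMSO-dissolved compounds. Cell viability was quantified 16hr later by CellTiter-Fluor fluorescence, measured after 1hr with reagent at 37C.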
The target in assay [19] is Estrogen receptor (Homo sapiens) (UniProt P03372). The assay can be described thus: qHTS assay to identify small molecule agonists of the estrogen receptor alpha (ER-alpha) signaling pathway in the presence of an antagonist (AID 1259383; calls by dose curve; further: top concentration of the series differs between compounds; nearly all actives have a fitted effect of over 15% in size). The procedure, abridged:
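Agonist-mode confirmation in the presence of the ER antagonist ICI-182,780 at 10.0nM final. Breast-derived VM7Luc4E2 reporter cells were exposed to compounds for 22hr, and ERE-driven luciferase was quantified by luminescence.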

Assay [20] concerns the target Thyrotropin-releasing hormone receptor (Homo sapiens) (UniProt P34981). In words: qHTS assay to identify small molecule antagonists of the thyrotropin-releasing hormone receptor (TRHR) signaling pathway (AID 1346877; active means well fitted inhibition curve with a large enough effect in the repeat runs, not every such curve was filed as active; further: series mostly up to about 51 µM). In short, it runs like this: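 Antagonism is measured as suppression of the calcium response to 1 nM TRH in TRHR-HEK293 cells that have been dye-loaded for 2 h at 37 °C after overnight plating. Each compound is tested at 15 concentrations in triplicate.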

Where “and” joins values, the source holds several entries; their conditions need not be identical. Equal entries are not always repeated. Results filed as inconclusive are left out. Some compounds were tested as several samples or in several runs, with calls that do not always agree. Calls of active or inactive are those of the source. Unless noted, the call rests on the fitted dose curve; in most records, active means well fitted curve in the direction sought with a large enough effect in the repeat runs; inconclusive means weak or mixed curves; inactive means no such curve, though single readings can be large; an effect the other way counts as inactive or inconclusive.

Progesterone receptor (Homo sapiens), sequence (P06401 whole entry, looked up): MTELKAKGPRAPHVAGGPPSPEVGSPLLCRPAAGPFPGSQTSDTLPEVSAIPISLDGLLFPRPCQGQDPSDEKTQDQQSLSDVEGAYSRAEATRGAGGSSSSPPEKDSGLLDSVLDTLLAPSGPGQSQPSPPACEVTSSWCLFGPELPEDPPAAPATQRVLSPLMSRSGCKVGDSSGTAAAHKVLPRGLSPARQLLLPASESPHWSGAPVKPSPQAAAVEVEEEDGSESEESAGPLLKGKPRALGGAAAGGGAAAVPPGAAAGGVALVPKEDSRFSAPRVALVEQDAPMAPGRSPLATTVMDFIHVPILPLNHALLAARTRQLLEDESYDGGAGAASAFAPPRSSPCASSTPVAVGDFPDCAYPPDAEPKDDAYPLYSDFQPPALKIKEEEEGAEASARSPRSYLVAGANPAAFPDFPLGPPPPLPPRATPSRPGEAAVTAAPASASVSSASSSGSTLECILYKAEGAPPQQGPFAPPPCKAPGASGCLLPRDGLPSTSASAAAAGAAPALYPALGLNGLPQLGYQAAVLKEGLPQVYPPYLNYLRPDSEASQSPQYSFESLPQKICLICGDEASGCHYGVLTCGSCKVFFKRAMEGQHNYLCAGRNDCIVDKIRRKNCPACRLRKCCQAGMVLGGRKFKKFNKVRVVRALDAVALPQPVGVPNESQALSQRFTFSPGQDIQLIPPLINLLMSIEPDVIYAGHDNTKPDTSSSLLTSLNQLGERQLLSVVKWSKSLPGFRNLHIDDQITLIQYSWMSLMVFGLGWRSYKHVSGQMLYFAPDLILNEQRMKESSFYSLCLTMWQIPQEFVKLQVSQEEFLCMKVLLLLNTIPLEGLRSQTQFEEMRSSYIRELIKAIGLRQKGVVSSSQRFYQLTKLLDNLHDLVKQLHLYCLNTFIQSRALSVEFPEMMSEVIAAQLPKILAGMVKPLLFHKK
Estrogen receptor (Homo sapiens), sequence (P03372 whole entry, looked up): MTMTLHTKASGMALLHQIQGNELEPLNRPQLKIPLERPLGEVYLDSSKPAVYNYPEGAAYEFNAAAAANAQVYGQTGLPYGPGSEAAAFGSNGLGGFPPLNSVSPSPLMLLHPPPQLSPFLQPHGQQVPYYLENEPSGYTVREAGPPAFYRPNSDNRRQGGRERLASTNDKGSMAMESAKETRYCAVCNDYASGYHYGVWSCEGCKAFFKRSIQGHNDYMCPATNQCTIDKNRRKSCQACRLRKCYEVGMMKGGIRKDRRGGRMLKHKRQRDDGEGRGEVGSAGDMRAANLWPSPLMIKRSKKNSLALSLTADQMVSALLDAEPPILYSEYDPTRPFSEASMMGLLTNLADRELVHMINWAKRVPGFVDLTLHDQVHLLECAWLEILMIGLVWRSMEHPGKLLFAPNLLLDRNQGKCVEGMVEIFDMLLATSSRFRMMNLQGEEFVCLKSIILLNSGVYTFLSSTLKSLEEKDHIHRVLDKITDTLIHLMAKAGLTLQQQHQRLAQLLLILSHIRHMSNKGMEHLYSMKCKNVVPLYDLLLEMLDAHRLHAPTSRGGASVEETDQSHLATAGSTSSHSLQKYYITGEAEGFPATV
Thyrotropin-releasing hormone receptor (Homo sapiens), sequence (P34981 whole entry, looked up): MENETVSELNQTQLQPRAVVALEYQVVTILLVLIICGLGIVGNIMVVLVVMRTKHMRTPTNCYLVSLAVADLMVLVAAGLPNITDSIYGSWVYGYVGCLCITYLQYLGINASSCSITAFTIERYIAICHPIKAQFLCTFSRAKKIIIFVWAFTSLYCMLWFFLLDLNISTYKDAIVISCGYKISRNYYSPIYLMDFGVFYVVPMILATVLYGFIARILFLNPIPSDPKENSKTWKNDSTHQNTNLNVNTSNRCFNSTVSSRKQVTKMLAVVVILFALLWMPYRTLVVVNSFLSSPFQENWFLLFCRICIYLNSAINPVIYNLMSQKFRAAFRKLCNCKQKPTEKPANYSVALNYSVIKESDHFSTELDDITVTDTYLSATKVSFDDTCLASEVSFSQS
Androgen receptor (Homo sapiens), sequence (P10275 whole entry, looked up): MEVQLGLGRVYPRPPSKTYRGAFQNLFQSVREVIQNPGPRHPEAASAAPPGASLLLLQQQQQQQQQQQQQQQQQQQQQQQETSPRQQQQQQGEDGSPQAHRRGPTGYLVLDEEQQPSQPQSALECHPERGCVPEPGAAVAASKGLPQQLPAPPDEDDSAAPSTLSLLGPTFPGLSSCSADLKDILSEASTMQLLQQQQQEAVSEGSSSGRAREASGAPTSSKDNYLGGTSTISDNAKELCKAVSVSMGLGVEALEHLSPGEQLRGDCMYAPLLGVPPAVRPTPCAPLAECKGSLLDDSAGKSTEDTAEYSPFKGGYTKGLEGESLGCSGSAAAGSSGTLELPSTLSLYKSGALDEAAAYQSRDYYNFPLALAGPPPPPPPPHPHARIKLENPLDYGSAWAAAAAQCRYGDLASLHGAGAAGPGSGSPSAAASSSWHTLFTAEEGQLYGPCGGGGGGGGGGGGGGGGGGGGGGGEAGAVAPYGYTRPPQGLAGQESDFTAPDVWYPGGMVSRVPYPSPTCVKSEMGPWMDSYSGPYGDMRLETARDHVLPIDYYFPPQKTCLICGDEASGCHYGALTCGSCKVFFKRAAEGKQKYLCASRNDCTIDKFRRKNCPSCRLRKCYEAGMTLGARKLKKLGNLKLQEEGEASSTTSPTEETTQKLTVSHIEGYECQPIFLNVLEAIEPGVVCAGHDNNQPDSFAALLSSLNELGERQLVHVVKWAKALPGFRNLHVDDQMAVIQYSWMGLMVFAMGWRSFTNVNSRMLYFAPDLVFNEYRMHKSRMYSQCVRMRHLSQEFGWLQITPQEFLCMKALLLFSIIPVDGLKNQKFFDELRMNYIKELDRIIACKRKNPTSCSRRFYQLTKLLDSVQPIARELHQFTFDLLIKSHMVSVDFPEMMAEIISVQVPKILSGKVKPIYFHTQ

On to `O=c1[nH]c(=O)[nH]c(=O)[nH]1`, for which the result in [1], in assay [3], in assay [5], in assay [7], in assay [8] and in [13] was inactive. Also, in assay [17], the outcome was inactive. For the same molecule, the Potency entry in [2], in assay [4], in [6], in [9], in assay [10] and in assay [11] was “inactive” throughout. Moreover, the Potency entry in assay [12], in [14], in assay [15], in [16] and in [18] was “inactive” in each case.

In the case of `CC(C)OC(=O)Nc1ccccc1`, the outcome in assay [1], in assay [5], in assay [7], in assay [8], in [13] and in assay [20] was inactive. For the same molecule, the result in assay [17] was inactive. Also, the Potency result in assay [2], in assay [4], in assay [19], in [6], in [9] and in assay [10] was “inactive” each time. For the same molecule, the Potency result in [11], in assay [12], in assay [14], in assay [15], in [16] and in [18] was “inactive” in each case.

Turning to `CC(C#N)CCC#N` (centres undefined), the outcome in [1], in assay [5], in [7], in assay [8], in [13] and in [20] was inactive. The Potency result in [2], in assay [4], in assay [19], in [6], in assay [9] and in [10] was “inactive” each time. Further, the Potency result in [11], in [12], in assay [14], in assay [15], in assay [16] and in [18] was “inactive” throughout.

As for `COc1ccc2c3c1O[C@H]1[C@@H](O)C=C[C@H]4[C@@H](C2)N(C)CC[C@@]341`, the outcome in assay [1], in [5], in assay [7], in [8], in [13] and in [17] was inactive. Also, the Potency entry in assay [2], in [4], in [19], in [6], in assay [9] and in assay [10] was “inactive” in each case. The Potency entry in assay [11], in assay [12] and in assay [14] was “inactive” each time. Moreover, the Potency in assay [16] is 67.5 µM (active) and inactive; in assay [18], 60.1 µM (active) and inactive.

With `O=[N+]([O-])c1ccccc1`, the result in assay [1], in [5], in assay [7], in [8], in [13] and in assay [20] was inactive. In addition, the Potency result in assay [2], in assay [4], in assay [19], in [6], in assay [9] and in [10] was “inactive” in each case. The Potency result in [11], in [12], in assay [14], in [15], in assay [16] and in [18] was “inactive” throughout.

Turning to `CN=C=S`, the outcome in [1], in assay [5], in [7], in assay [8], in [13] and in assay [20] was inactive. The call in assay [17] was inactive. In addition, the Potency entry in assay [2], in [4], in assay [19], in assay [6], in [9] and in [10] was “inactive” each time. Further, the Potency result in assay [11], in assay [12], in assay [14], in [15], in assay [16] and in assay [18] was “inactive” each time.

Take `COC(=O)NS(=O)(=O)c1ccc(N)cc1`: the result in [1], in [5], in assay [7], in assay [8], in assay [13] and in [17] was inactive. Further, the Potency result in [2], in [4], in [19], in assay [6], in assay [9] and in [10] was “inactive” throughout. For the same molecule, the Potency result in [11], in assay [12], in [14], in assay [16] and in assay [18] was “inactive” in each case.

With `C1CN2CCN1CC2`, the result in assay [1], in assay [5], in [7], in assay [8], in assay [13] and in assay [17] was inactive. Further, the Potency entry in [2], in assay [4], in assay [19], in [6], in assay [9] and in assay [10] was “inactive” each time. Further, the Potency entry in assay [11], in assay [12], in assay [14], in assay [16] and in [18] was “inactive” throughout. For the same molecule, the Potency entry in assay [15] was “inactive and 34.7 µM (active)”.
